The residual activity is the signal under treatment as a percentage of the control signal.

Each structure is given as a SMILES string.

The target in assay [1] is T1, Ephrin type-B receptor 1 (Homo sapiens) (UniProt P54762).
T1 sequence (whole entry): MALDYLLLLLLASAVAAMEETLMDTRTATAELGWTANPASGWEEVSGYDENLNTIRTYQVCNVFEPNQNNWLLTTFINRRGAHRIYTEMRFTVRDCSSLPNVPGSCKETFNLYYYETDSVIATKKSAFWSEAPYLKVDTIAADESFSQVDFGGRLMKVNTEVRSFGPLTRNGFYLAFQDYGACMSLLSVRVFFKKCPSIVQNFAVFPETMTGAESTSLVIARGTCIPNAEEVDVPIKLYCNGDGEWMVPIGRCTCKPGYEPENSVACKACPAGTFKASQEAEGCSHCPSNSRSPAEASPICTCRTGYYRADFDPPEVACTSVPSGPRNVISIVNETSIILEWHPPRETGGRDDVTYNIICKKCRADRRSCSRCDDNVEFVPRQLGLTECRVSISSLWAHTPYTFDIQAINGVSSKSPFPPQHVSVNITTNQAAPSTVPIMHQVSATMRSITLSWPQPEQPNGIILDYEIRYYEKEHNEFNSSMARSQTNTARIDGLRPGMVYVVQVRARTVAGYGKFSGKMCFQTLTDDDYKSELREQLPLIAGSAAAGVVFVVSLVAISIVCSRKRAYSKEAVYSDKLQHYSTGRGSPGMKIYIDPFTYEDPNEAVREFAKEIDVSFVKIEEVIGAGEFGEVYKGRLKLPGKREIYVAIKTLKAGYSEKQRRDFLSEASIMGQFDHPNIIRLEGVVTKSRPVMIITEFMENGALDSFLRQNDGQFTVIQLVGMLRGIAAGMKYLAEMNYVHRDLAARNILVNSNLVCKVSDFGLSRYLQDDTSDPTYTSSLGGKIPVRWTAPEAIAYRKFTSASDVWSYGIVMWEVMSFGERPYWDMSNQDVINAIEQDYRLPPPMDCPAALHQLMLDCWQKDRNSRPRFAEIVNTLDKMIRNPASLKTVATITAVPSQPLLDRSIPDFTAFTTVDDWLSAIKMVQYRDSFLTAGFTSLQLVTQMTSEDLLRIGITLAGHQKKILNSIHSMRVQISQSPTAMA
As to conditions: at 10 µM; call rule not given here.

The target of assay [2] is T2, Ephrin type-B receptor 2 (Homo sapiens) (UniProt P29323).
T2 sequence (whole entry): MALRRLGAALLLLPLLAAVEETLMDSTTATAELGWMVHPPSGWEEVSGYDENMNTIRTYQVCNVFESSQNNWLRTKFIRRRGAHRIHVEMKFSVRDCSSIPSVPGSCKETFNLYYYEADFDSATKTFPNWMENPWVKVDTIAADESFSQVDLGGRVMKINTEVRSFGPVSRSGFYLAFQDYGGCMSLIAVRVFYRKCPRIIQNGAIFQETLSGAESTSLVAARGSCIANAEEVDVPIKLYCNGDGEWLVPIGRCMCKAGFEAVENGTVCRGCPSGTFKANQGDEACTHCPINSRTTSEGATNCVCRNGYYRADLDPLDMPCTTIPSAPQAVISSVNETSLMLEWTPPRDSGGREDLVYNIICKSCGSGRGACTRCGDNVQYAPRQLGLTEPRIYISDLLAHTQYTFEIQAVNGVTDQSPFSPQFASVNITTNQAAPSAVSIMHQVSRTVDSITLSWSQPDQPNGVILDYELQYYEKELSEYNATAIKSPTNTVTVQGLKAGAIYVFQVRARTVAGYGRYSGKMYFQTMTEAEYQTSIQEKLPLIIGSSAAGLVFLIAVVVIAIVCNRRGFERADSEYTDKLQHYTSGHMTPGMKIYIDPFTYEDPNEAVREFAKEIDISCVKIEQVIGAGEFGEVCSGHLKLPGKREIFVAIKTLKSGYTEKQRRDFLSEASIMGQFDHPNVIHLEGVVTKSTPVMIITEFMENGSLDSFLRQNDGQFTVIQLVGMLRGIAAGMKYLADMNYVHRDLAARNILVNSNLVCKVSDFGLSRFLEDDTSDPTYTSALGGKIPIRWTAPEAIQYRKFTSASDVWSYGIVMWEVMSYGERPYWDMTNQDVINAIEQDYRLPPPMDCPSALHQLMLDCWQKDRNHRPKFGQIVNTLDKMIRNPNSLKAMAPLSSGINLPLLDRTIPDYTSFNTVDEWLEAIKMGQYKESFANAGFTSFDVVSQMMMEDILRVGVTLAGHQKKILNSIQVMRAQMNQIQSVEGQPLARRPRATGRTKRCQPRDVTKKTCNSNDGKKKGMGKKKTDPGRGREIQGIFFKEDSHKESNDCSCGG
The settings on record: at 1 µM.

The target in assay [3] is T2, Ephrin type-B receptor 2 (Homo sapiens). The settings on record: at 10 µM.
Assay [4] deals with T3, Ephrin type-B receptor 3 (Homo sapiens) (UniProt P54753).
T3 sequence (whole entry): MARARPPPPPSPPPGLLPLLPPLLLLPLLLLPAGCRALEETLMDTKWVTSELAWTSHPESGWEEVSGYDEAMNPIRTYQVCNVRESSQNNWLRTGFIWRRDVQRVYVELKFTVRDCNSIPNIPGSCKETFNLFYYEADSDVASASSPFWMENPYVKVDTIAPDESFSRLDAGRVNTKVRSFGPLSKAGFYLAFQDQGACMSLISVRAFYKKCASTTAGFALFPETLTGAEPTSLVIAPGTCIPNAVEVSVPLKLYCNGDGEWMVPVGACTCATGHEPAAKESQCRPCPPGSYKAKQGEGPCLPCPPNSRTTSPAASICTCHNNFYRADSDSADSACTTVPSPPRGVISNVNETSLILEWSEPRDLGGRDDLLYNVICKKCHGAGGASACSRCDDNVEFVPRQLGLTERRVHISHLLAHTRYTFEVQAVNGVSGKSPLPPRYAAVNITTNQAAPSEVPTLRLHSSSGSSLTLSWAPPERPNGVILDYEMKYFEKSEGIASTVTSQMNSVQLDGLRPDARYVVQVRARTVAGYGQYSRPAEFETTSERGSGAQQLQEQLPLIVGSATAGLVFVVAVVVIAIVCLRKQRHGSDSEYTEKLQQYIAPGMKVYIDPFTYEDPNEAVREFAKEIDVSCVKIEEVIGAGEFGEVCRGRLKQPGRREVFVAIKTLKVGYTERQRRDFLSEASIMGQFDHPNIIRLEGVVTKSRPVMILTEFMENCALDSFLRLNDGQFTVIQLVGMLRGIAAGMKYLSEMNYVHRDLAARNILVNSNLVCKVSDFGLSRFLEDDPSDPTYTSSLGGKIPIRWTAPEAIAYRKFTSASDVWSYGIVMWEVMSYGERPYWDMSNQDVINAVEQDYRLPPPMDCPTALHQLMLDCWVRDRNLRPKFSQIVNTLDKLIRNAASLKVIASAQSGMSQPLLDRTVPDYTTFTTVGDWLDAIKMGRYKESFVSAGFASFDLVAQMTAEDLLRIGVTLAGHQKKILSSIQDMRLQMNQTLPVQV
The settings on record: at 1 µM.

Assay [5] concerns the target T3, Ephrin type-B receptor 3 (Homo sapiens). The settings on record: at 10 µM.
Assay [6] deals with T4, Ephrin type-B receptor 4 (Homo sapiens) (UniProt P54760).
T4 sequence (whole entry): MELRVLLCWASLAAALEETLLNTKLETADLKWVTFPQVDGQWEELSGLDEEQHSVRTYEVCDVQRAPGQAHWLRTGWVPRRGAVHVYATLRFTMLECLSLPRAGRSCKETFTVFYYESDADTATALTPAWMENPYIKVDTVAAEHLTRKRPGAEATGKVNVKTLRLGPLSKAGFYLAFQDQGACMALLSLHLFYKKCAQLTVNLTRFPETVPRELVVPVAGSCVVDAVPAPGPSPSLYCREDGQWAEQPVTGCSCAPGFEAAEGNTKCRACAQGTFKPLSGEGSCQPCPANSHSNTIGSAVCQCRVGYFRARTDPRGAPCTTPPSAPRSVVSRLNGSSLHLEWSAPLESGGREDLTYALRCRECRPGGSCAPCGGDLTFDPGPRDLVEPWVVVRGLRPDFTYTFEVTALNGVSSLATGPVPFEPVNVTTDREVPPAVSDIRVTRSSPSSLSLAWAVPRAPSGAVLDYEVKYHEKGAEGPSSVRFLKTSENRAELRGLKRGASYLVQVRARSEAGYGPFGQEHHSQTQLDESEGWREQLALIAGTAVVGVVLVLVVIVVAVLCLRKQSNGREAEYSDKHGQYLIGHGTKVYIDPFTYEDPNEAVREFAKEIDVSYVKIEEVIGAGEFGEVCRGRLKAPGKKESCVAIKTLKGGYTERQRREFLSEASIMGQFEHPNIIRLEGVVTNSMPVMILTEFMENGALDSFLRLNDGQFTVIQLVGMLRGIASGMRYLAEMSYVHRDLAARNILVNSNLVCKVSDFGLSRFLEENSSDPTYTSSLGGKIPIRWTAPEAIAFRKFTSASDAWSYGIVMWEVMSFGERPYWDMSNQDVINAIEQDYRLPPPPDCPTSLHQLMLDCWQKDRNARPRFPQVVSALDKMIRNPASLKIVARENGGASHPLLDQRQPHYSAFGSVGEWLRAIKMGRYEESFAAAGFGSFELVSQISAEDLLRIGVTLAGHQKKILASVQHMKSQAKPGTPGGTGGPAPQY
The settings on record: at 1 µM.

Assay [7] addresses T4, Ephrin type-B receptor 4 (Homo sapiens). As to conditions: at 10 µM.
The target in assay [8] is Receptor tyrosine-protein kinase erbB-4 (Homo sapiens) (UniProt Q15303). The settings on record: at 1 µM.
Sequence of Receptor tyrosine-protein kinase erbB-4 (Homo sapiens) (Q15303 whole entry): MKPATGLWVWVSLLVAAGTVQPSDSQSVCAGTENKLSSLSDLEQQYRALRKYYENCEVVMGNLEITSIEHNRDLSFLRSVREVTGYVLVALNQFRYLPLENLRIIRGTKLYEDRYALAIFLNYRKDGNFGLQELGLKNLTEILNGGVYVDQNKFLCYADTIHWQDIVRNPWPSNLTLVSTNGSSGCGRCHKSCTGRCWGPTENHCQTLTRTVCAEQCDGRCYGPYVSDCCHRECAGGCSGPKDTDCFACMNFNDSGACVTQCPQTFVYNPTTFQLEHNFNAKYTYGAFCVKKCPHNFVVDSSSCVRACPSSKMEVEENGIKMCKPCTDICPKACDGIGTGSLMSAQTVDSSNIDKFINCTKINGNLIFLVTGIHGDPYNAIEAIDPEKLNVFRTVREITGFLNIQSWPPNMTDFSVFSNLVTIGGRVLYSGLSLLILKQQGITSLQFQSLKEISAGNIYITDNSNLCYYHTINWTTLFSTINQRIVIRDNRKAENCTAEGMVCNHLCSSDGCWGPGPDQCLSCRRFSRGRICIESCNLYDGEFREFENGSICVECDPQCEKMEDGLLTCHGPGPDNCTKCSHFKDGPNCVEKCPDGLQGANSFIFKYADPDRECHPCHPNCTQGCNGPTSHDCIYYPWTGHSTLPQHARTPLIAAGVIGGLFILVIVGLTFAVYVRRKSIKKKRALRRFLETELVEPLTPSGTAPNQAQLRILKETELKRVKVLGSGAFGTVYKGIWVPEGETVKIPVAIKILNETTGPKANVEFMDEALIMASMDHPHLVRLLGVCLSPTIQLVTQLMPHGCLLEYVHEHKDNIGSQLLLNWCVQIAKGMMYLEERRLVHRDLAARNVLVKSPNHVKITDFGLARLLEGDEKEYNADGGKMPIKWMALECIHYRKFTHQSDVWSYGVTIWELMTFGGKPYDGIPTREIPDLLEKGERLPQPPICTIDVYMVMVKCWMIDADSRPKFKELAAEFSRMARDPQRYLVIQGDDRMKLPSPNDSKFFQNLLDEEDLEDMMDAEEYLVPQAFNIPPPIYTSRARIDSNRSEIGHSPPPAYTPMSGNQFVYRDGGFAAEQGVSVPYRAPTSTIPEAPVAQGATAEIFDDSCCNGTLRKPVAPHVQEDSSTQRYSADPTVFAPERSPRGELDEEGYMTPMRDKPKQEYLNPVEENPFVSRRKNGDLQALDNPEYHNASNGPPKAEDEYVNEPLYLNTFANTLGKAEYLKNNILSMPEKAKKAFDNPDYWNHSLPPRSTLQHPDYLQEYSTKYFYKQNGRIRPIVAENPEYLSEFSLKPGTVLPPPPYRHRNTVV
Assay [9] shares this target. As to conditions: at 10 µM.
For assay [10], the target named is Focal adhesion kinase 1 (Homo sapiens) (UniProt Q05397). The settings on record: at 1 µM.
Sequence of Focal adhesion kinase 1 (Homo sapiens) (Q05397 2-1052 limits assumed): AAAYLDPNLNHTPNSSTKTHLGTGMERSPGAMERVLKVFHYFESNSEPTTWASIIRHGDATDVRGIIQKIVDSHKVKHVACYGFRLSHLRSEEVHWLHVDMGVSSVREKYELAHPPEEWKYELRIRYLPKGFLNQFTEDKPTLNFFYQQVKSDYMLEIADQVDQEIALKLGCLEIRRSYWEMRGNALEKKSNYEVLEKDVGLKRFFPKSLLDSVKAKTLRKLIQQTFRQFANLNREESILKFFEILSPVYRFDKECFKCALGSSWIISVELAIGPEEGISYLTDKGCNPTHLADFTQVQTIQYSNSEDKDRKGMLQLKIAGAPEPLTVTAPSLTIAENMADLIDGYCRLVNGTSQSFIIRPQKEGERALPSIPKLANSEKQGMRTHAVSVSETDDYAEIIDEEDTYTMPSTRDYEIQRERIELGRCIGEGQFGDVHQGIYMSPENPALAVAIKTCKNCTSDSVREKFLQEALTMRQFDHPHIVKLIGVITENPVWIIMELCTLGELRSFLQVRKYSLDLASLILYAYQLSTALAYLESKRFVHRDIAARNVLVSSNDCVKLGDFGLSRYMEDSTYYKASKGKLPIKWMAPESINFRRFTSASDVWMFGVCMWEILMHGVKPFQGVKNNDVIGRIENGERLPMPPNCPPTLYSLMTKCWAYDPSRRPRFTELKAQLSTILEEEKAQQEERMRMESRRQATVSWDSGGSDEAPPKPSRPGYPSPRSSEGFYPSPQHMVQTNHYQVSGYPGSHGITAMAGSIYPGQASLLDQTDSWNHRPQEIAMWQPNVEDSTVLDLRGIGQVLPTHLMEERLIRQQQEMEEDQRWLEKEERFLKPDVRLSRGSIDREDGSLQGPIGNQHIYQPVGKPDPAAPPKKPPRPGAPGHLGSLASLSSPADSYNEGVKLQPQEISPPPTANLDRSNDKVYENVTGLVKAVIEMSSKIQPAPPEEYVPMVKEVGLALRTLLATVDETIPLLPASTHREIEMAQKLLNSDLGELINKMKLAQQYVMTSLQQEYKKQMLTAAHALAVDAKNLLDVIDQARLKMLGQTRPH

Take `CCN(CC)CCCCN1c2ccccc2Oc2ccc(Cl)cc21`: the residual activity was 117% in assay [1]; 122% in [2]; 121% in [3]; 106% (inactive) in [4]; 132% in assay [5]; 109% in [6]. Besides, the residual activity amounted to 133% in assay [7], 102% in [8], 95% in [9] and 144% in assay [10].
